This note sets out measurements from PubChem BioAssay (NCATS).

Assay [1] concerns the target Cellular tumor antigen p53 (Homo sapiens) (UniProt P04637). The assay is described as follows: Primary qHTS for small molecule compounds that upregulate eGFP-tagged delta133p53alpha (in N-terminal) cells. (AID 2060322).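 Further: cells pre-induced with doxycycline then dosed without doxycycline; series mostly up to about 56 µM; 0% = DMSO vehicle and 100% = reference activator; nearly all actives have a fitted effect of over 75% in size.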 Particulars: NCI-H358 eGFP-delta133p53alpha fluorescence, 24 h; activation: active compounds read high. In a few lines: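 NCI-H358 cells pre-induced 24 h with 10 ng/ml doxycycline for eGFP-delta133p53alpha, plated dox-free and exposed 24 h at 37C to titrated compounds. Fixed, Hoechst-stained; gated GFP peak intensity by laser scanning cytometry, normalized to DMSO (0%) and 57.5 uM 5-azacytidine (100%).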
Background: In qHTS, concentration-response curves come from the screen itself.

Assay [2] shares this target. The assay is described as follows: Primary qHTS for small molecule compounds that upregulate eGFP-tagged delta133p53alpha (in C-terminal) cells. (AID 2060324).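 Further: 0% = DMSO wells and 100% = 57.5 µM 5-azacytidine.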 In a few lines: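 Doxycycline (100 ng/ml, 24 h) first induced the eGFP fusion in NCI-H358 C-terminal-tag cells. Washed-out cells then received titrated compounds for 24 h at 37 °C before paraformaldehyde fixation, Hoechst staining and cytometric GFP quantification.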

The target in assay [3] is Aldehyde dehydrogenase, mitochondrial (Homo sapiens) (UniProt P05091). The assay is described as follows: qHTS for Inhibitors of the Aldehyde Dehydrogenase Family (ALDH2) Validation screens (AID 2061302; active means well fitted inhibition curve with a large enough effect; title and protocol of this record describe different tests;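 further: plate controls were DMSO vehicle for no effect and maximal DPI positive control response for full effect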).
The target in assay [4] is Retinaldehyde dehydrogenase 3 (Homo sapiens) (UniProt P47895). The experiment in a line: qHTS for Inhibitors of the Aldehyde Dehydrogenase Family (ALDH1A3) Validation screen (AID 2061312). Further: on the % scale 0 is the no-effect control and ±100 the full control effect; nearly all actives have a fitted effect of over 45% in size.
Assay [5] in a line: BET inhibitor-based combinations targeting novel dependencies in MECOM-rearranged (r) AML: SET-2 cell line (AID 2202231). Further: nearly all actives have a fitted effect of over 35% in size. Further: potency means the concentration at half of the fitted maximal effect.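 On viability: plate controls were DMSO treated cells for no effect and wells without cells for full effect.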 The note with it: SET-2 AML cells viability, CellTiter-Glo luminescence, 48 h; viability: active compounds read low, concentration not given here. A digest of the protocol:
(§1)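 A 48 hr incubation preceded viability reading by CellTiter-Glo, with 15 min room-temperature development. Dose series had 11 points; normalization used DMSO and empty wells; AUC was computed and mean-centered per line as Z-AUC.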
Background: In ATP-based viability assays light output follows the ATP content of the culture.

A short description of assay [6]: BET inhibitor-based combinations targeting novel dependencies in MECOM-rearranged (r) AML: OCI-AML3 cell line (AID 2202232). Further: nearly all actives have a fitted effect of over 35% in size. Further: potency means the concentration at half of the fitted maximal effect. The note with it: Potency: OCI-AML3 viability. In a few lines:
as §1

Assay [7] is described as follows: BET inhibitor-based combinations targeting novel dependencies in MECOM-rearranged (r) AML: HNT-34 cell line (AID 2202234). Further: nearly all actives have a fitted effect of over 35% in size. Further: potency means the concentration at half of the fitted maximal effect. A digest of the protocol:
(§2)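 Each compound is tested in an 11-point concentration series against 500 seeded cells/well for 48 hr. The luminescent viability signal is normalized to DMSO and blank wells, then reduced to AUC and a cell-line-centred Z-AUC.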

Assay [8] can be described thus: BET inhibitor-based combinations targeting novel dependencies in MECOM-rearranged (r) AML: UCSD-AML1 cell line (AID 2202235).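 Further: series mostly up to about 46 µM; plate controls were DMSO vehicle wells for no effect and blank wells for full effect; nearly all actives have a fitted effect of over 40% in size.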 A digest of the protocol: as §2
Assay [9] in a line: BET inhibitor-based combinations targeting novel dependencies in MECOM-rearranged (r) AML: AML-191 cell line (AID 2202236; further: nearly all actives have a fitted effect of over 35% in size; further: potency means the concentration at half of the fitted maximal effect). A digest of the protocol: as §1
Assay [10] in a line: BET inhibitor-based combinations targeting novel dependencies in MECOM-rearranged (r) AML: AML-194 cell line (AID 2202237;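 further: plate controls were vehicle wells for no effect and wells without cells for full effect; nearly all actives have a fitted effect of over 40% in size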). A digest of the protocol: as §1
A short description of assay [11]: BET inhibitor-based combinations targeting novel dependencies in MECOM-rearranged (r) AML: MV-4-11 cell line (AID 2202233). Further: nearly all actives have a fitted effect of over 45% in size. Further: potency means the concentration at half of the fitted maximal effect. A digest of the protocol:
as §2

Each structure is given as a SMILES string. Several values for one entry are separate records, joined by “and”; a condition that tells them apart may be missing. Identical values can stand only once. Results filed as inconclusive are left out. Unmarked numbers belong to inactive results. Activity calls are given as the source filed them. Unless noted, the call rests on the fitted dose curve; in most records, active means well fitted curve in the direction sought with a large enough effect; inconclusive means small, poorly fitted or top-dose-only effect, or another doubt; inactive means no such curve, though single readings can be large; an effect the other way counts as inactive or inconclusive.

Cellular tumor antigen p53 (Homo sapiens), sequence (P04637 whole entry, looked up): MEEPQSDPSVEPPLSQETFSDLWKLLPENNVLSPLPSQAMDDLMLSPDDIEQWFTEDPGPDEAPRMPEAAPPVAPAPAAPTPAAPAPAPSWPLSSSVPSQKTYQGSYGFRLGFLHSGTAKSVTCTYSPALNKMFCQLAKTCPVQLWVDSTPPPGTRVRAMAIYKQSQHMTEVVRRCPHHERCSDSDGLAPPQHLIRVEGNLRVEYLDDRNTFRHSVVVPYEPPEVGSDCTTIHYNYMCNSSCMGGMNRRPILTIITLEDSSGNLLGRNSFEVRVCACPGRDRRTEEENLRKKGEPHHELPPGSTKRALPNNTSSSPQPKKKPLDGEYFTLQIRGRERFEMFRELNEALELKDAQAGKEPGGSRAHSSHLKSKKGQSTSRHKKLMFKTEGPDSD

Take `NCCS(=O)(=O)O`: the activation in assay [1] was -4.87% and 12%. Further, the Potency result in assay [2], in assay [3], in assay [4], in assay [6], in assay [7] and in assay [8] was “inactive” each time. The Potency result in assay [9] and in [10] was “inactive” each time. In addition, in assay [5], the viability – broadly, a read-out of living cells in per cent, often relative to untreated cells – was 125%.

For the molecule `Cc1ccc(C(=O)Nc2ccc(S(=O)(=O)O)c3cc(S(=O)(=O)O)cc(S(=O)(=O)O)c23)cc1NC(=O)c1cccc(NC(=O)Nc2cccc(C(=O)Nc3cc(C(=O)Nc4ccc(S(=O)(=O)O)c5cc(S(=O)(=O)O)cc(S(=O)(=O)O)c45)ccc3C)c2)c1`, in assay [1], the activation is -19.3% and -10.7% and -18.3%. For the same molecule, the Potency result in assay [2], in assay [3], in [4], in assay [6], in [11] and in [7] was “inactive” each time. Further, the Potency result in [8], in assay [9] and in assay [10] was “inactive” throughout. Further, the viability in [5] was 108%.

With `COc1cccc(-c2cc(=O)c3ccccc3o2)c1N`, the activation in assay [1] was 10.5% and -44.6%. The Potency entry in assay [2], in assay [3] and in assay [4] was “inactive” in each case. Further, in assay [5], the viability was 100%. Also, the Potency was 5.25 µM (active) in assay [6], 20.9 µM (active) in assay [11] and 14.8 µM (active) in assay [9].

In the case of `Clc1ccccc1C(c1ccccc1)(c1ccccc1)n1ccnc1`, the activation in [1] is -9.6% and -24.2%. For the same molecule, the Potency entry in assay [2], in assay [3] and in [4] was “inactive” in each case. The Potency in [5] is 18.6 µM (active); in assay [6], 16.6 µM (active); in assay [11], 18.6 µM (active); in assay [7], 18.6 µM (active); in assay [9] it was 23.5 µM (active).

Regarding `CN(C)c1nc(N(C)C)nc(N(C)C)n1`, the activation in [1] was -31.8% and -1.51% and -37.1%. For the same molecule, the Potency result in assay [2], in [3], in [4], in [6], in assay [11] and in assay [7] was “inactive” in each case. The Potency result in assay [8] and in assay [10] was “inactive” each time. The viability in [5] is 111%.

Consider `CC(C)C[C@H](NC(=O)[C@@H](O)[C@H](N)Cc1ccccc1)C(=O)O`, for which the activation in assay [1] is -10.8%. Further, the Potency result in assay [2], in assay [3], in assay [4], in assay [6], in [11] and in assay [7] was “inactive” in each case. Besides, the Potency entry in [8], in assay [9] and in [10] was “inactive” in each case. Also, in assay [5], the viability is 104%.

In the case of `NC(=O)c1ccc2[nH]ccc2c1`, the activation in assay [1] was 3.04%. For the same molecule, the Potency result in assay [2], in [3], in assay [4], in assay [6], in assay [11] and in [7] was “inactive” in each case. Further, the Potency entry in assay [8], in [9] and in assay [10] was “inactive” each time. Moreover, in [5], the viability is 107%.

In the case of `CCOC(=O)c1ncn2c1CN(C)C(=O)c1cc(F)ccc1-2`, the activation in assay [1] was -0.975% and -12.6% and 1.77%. For the same molecule, the Potency entry in assay [2], in [3], in [4], in assay [6], in [11] and in assay [7] was “inactive” each time. The Potency result in [8], in [9] and in assay [10] was “inactive” in each case. The viability in [5] was 114%.

For `O=c1[nH]cc(F)c(=O)[nH]1`, the activation in assay [1] was -32.6% and 6.33%. For the same molecule, the Potency result in assay [2], in [3] and in [4] was “inactive” in each case. In [5], the Potency was 10.5 µM (active).

On to `O=c1c(O)c(-c2ccc(O)cc2O)oc2cc(O)cc(O)c12`, for which, in assay [1], the activation is 15.3% and -27.9%. The Potency result in [2], in [3], in [4], in assay [6], in [11] and in assay [9] was “inactive” in each case. Moreover, in assay [10], the Potency entry was “inactive”. Further, the viability in [5] was 122%.

Regarding `CCCN(CCC)C(=O)C(CCC(=O)O)NC(=O)c1ccccc1` (configuration not stated), the activation in [1] was -4.18% and 0.787%. The Potency entry in assay [2], in [3], in assay [4], in assay [6], in assay [11] and in assay [7] was “inactive” throughout. Also, the Potency entry in [8], in [9] and in assay [10] was “inactive” in each case. Further, the viability in [5] was 109%.

Turning to `CN(C)C(=O)C(CCN1CCC(O)(c2ccc(Cl)cc2)CC1)(c1ccccc1)c1ccccc1`, the activation in assay [1] is 62.2% and -46.1%. Moreover, the Potency entry in assay [2], in assay [3] and in assay [4] was “inactive” throughout. Moreover, the Potency in assay [5] was 14.8 µM (active); in assay [11], 20.9 µM (active); in assay [7], 20.9 µM (active).

`Cc1cnc(NC(=O)C2=C(O)c3ccccc3S(=O)(=O)N2C)s1`: the activation in assay [1] is -27.7% and -26.4% and -6.82%. Moreover, the Potency entry in [2], in assay [3], in assay [4], in assay [6], in [11] and in assay [7] was “inactive” in each case. In addition, the Potency result in assay [8], in [9] and in assay [10] was “inactive” throughout. Also, the viability in [5] is 110% and 107% and 111%.

On to `CC/C(=C(\c1ccccc1)c1ccc(OCCN(C)C)cc1)c1ccccc1`, for which the activation in assay [1] is -17.6% and -12.3% and -27%. The Potency entry in assay [2], in assay [3] and in assay [4] was “inactive” in each case. The Potency was 12.1 µM (active) in assay [5] and 15.2 µM (active) in assay [11].

With `Nc1ncnc2c1ncn2[C@@H]1O[C@H](CO)[C@@H](O)[C@H]1O`, the activation in assay [1] was 6.69% and -13%. Further, the Potency entry in [2], in [3], in assay [4], in assay [6], in assay [11] and in assay [7] was “inactive” throughout. Also, the Potency entry in assay [8], in assay [9] and in [10] was “inactive” in each case. Moreover, in assay [5], the viability was 126%.

`CCCc1c(OCCCOc2ccc(OCC(=O)O)cc2)ccc(C(C)=O)c1O`: the activation in assay [1] is -13.9%. In addition, the Potency entry in [2], in assay [3], in assay [4], in assay [6], in [11] and in assay [7] was “inactive” each time. In addition, the Potency entry in assay [9] and in assay [10] was “inactive” throughout. Besides, in assay [5], the viability is 119%.

In the case of `NS(=O)(=O)c1cc2c(cc1Cl)NC=NS2(=O)=O`, the activation in [1] was -10% and -6.71% and -22.3%. In addition, the Potency result in assay [2], in assay [3], in [4], in assay [6], in assay [11] and in assay [7] was “inactive” throughout. Moreover, the Potency entry in assay [8], in assay [9] and in assay [10] was “inactive” throughout. For the same molecule, in assay [5], the viability is 111%.
